Measurements: PubChem BioAssay (NCI)
About 79,000 compounds went through this panel and 15% of them were active in at least one assay; those are over-represented in the sample as a whole. A number with no mark means an inactive call. Active and inactive are the calls of the source. Cut-off read from the data, not from the text of the source: active = growth inhibition above about 70%; inactive = the rest.

Assay: NCI Yeast Anticancer Drug Screen. Data for the sgs1 strain (AID 173);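 note: 0% = growth of vehicle-only control cultures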
Settings: S. cerevisiae sgs1 mutant, active compounds read high
Protocol: Growth inhibition of yeast strains with defined genetic alterations is measured as a screen for potential anti-cancer activity. Selected strains with alterations in DNA damage repair or cell cycle control were exposed to compounds and growth inhibition was measured relative to vehicle treated controls. The strain used in this assay is sgs1

Question: What does the source list for `CCOC(=O)c1ccc(NC(=O)O/N=C(/Cl)C(C)C)cc1`?
Answer: growth inhibition (at 1.2 µM): -3%; growth inhibition (at 3.7 µM): -4%; growth inhibition (at 11.0 µM): 28%; growth inhibition (at 33.0 µM): 93% (active); growth inhibition (at 100.0 µM): 99% (active)

Question: With `CSc1nc(C)c(CCOC(C)=O)c(N=P(c2ccccc2)(c2ccccc2)c2ccccc2)n1` as the compound, how does the growth inhibition (at 1.2 µM) read?
Answer: 7%

Question: What about the growth inhibition (at 3.7 µM) of the same compound?
Answer: 3%

Question: What about the growth inhibition (at 11.0 µM) of the same compound?
Answer: -4%

Question: What about the growth inhibition (at 33.0 µM) of the same compound?
Answer: -2%

Question: And the growth inhibition (at 100.0 µM)?
Answer: 93% (active)

Question: For `CNC(=O)OCc1c(COC(=O)NC)c2n(c1C)-c1ccc(OC)cc1CCC2`, which growth inhibition (at 1.2 µM) is on record?
Answer: -15%

Question: What about the growth inhibition (at 3.7 µM) of the same compound?
Answer: -15%

Question: What about the growth inhibition (at 11.0 µM) of the same compound?
Answer: -16%

Question: And the growth inhibition (at 33.0 µM)?
Answer: 95% (active)

Question: What about the growth inhibition (at 100.0 µM) of the same compound?
Answer: 99% (active)

Question: Which results are given for `COc1cc(/C=N/Nc2nnc3c4ccccc4c4ncccc4c3n2)cc(OC)c1OC`?
Answer: growth inhibition (at 1.2 µM): 2%; growth inhibition (at 3.7 µM): 5%; growth inhibition (at 11.0 µM): 4%; growth inhibition (at 33.0 µM): 9%; growth inhibition (at 100.0 µM): 10%

Question: For `COc1cc2ccnc(-c3c4ccccc4c(N)c4c(OC)c(OC)ccc34)c2cc1OC`, which growth inhibition (at 1.2 µM) is on record?
Answer: -1%

Question: What about the growth inhibition (at 3.7 µM) of the same compound?
Answer: 1%

Question: And the growth inhibition (at 11.0 µM)?
Answer: 6%

Question: And the growth inhibition (at 33.0 µM)?
Answer: 23%

Question: What about the growth inhibition (at 100.0 µM) of the same compound?
Answer: 70% (active)

Question: For `CCCC(=O)Oc1ccc(/C=N/NC(N)=S)nc1`, which growth inhibition (at 1.2 µM) is on record?
Answer: -10%

Question: What about the growth inhibition (at 3.7 µM) of the same compound?
Answer: -5%

Question: And the growth inhibition (at 11.0 µM)?
Answer: -2%

Question: What about the growth inhibition (at 33.0 µM) of the same compound?
Answer: -9%

Question: What about the growth inhibition (at 100.0 µM) of the same compound?
Answer: -1%

Question: For `CC[n+]1oc(C(=O)c2ccc(Cl)cc2)c(-c2ccccc2)c1-c1ccccc1.[Cl][Fe]([Cl])([Cl])[Cl]`, which growth inhibition (at 1.2 µM) is on record?
Answer: 0%

Question: What about the growth inhibition (at 3.7 µM) of the same compound?
Answer: -1%

Question: What about the growth inhibition (at 11.0 µM) of the same compound?
Answer: 18%

Question: And the growth inhibition (at 33.0 µM)?
Answer: 59%

Question: What about the growth inhibition (at 100.0 µM) of the same compound?
Answer: 87% (active)

Question: For `CSc1nnc(SC)nn1`, which growth inhibition (at 1.2 µM) is on record?
Answer: -2%

Question: And the growth inhibition (at 3.7 µM)?
Answer: 3%

Question: What about the growth inhibition (at 11.0 µM) of the same compound?
Answer: 0%

Question: And the growth inhibition (at 33.0 µM)?
Answer: 44%

Question: And the growth inhibition (at 100.0 µM)?
Answer: 98% (active)
